Screening results as filed in PubChem BioAssay.
PNC assembly inh = perinucleolar compartment assembly inhibition; PC3M PTB-GFP, PNC prevalence imaging, 16 h; stronger effect = lower value; activity change (PNC), negative = inhibition, % at 10 µM; actives 3.1% (n = 140,000); AID 2417;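 active = readout at or below -70, meaning at least 70% loss of cells showing the perinucleolar compartment, a nuclear body marking cancer cells; inconclusive = readout between -30 and a set limit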;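 note: plate controls were DMSO wells for no effect and camptothecin positive control wells for full effect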
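PC3M cells stably expressing PTB-GFP, 750–1000 cells/well, treated 16 h at 37 °C with compound (23 nl of library stock), in duplicate. After paraformaldehyde fixation and Hoechst stain, imaged at 20x; PNC prevalence scored by image analysis.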
12-hLO inh = inhibitors of human 12-lipoxygenase (ALOX12); P18054; purified 12-hLO, xylenol orange hydroperoxide absorbance; actives 0.12% (n = 150,000); Potency, µM (series often up to 57.1 µM), without a hit: at the highest dose activity change, negative = inhibition, actives largely listed as inhibitors; note: potency is the fitted concentration of half-maximal effect; nearly all actives have a fitted effect of over 55% in size
Target sequence (P18054 whole entry, looked up): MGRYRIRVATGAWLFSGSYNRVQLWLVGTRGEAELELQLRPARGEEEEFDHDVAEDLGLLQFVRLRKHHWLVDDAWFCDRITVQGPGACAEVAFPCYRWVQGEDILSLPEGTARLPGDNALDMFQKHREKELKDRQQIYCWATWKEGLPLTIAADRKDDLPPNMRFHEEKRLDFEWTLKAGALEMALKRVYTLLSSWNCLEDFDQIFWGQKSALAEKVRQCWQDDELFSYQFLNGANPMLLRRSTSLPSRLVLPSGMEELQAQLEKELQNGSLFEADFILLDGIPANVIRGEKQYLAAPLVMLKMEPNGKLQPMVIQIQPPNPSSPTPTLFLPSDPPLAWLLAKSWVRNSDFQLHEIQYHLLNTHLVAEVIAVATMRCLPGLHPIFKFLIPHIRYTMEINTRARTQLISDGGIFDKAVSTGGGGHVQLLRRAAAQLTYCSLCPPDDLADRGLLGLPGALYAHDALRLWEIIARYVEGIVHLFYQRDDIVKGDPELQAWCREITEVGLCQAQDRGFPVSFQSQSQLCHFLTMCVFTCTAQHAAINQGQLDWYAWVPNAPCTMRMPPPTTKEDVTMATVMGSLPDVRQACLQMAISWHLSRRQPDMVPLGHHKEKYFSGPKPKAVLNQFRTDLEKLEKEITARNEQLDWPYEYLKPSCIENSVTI
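Purified human 12hLO (150 nM final) was preincubated with compounds for 15 min at room temperature in 25 mM Hepes pH 7.0, 0.01% Triton X-100, then reacted with 40 uM arachidonic acid for 30 min. Hydroperoxide was detected with ferrous iron/xylenol orange.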
15-hLO-2 inh = blocks human 15-lipoxygenase 2 activity. Potency, µM (doses to about 57.1 µM), for the others: at the highest dose activity change, negative = inhibition, most hits filed as inhibitors. purified 15hLO-2, xylenol orange hydroperoxide absorbance. AID 881. O15296. actives 0.56% (n = 110,000); note: potency is the fitted concentration of half-maximal effect; nearly all actives have a fitted effect of over 60% in size
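Enzyme 50 nM, AA 45 uM, 25 mM Hepes pH 7.5 + 0.01% Triton X-100; cpd preinc 15 min RT, rxn 90 min RT; stop/detect with 200 uM XO + 300 uM Fe(II) in 50 mM H2SO4, 30 min; A573/A405.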
An asterisk follows results filed as active; ? = inconclusive; . = not tested or not shown; [ ] = remark or other dose. Most compounds without a hit are left out; they make up all but 3.1% or so of the library. Unless noted, calls come from the whole dose curve; as a rule, active = well fitted curve in the direction sought with a large enough effect; inconclusive = small, poorly fitted or top-dose-only effect, or another doubt; inactive = no such curve, though single readings can be large; an effect the other way counts as inactive or inconclusive. Unless noted, % is set by controls: 0 for no effect and ±100 for the full control effect.

SMILES	PNC assembly inh	12-hLO inh	15-hLO-2 inh
CC(C)c1ccc(/C=N/n2nnnc2Nc2ccccc2)cc1	38	-4%	-7%
CN(Cc1ccco1)C(=O)c1c[nH]c2ccc(S(=O)(=O)Nc3ccc4c(c3)OCCO4)cc2c1=O	37	-7%	.
COc1cc2c(C(=O)Nc3ccc4c(c3)OCO4)cn(CC(C)C)c(=O)c2cc1OC	-14	8%	2%
Cc1csc(SCC(=O)Nc2nc3ccccc3s2)n1	-9	-1%	-3%
Cc1ccc(S(=O)(=O)N2CCOCC2)cc1NC(=O)CSc1cccc[n+]1[O-]	41	-3%	.
Cc1nc(N2CCC(C)CC2)c2c(C)c(C(=O)O)sc2n1	11	-5%	4%
CCc1nnc(NC(=O)CCN(c2cc(C)cc(C)c2)S(=O)(=O)c2ccc(Cl)cc2)s1	-94*	-1%	.
CSC1=N/C(=C\c2ccccc2F)C(=O)S1	21	-5%	-1%
CN1CCN(CN2C(=O)C3C4C=CC(C3C2=O)C2C3C(=O)N(CN5CCN(C)CC5)C(=O)C3C42)CC1 (centres undefined)	.	0%[11.4 µM]	1%[11.4 µM]
Cc1ccccc1C(=O)Nc1ccc(Br)c(C)n1	-107*	4%	5%
Cc1ccccc1-c1cncnc1N(C)Cc1ccco1	.	-3%	9%
CCOC(=O)N1CCN(c2c(-c3ccc(C)cc3)c(=O)c2=O)CC1	-100*	0%	.
Cc1cccc(OCCNc2nc3c(c(=O)n(C)c(=O)n3C)n2C)c1	-97*	0%	-4%
C/C=C/c1c(F)c(F)c(Oc2ccc(C(=O)O)cc2)c(F)c1F	-84*	5%	-6%
c1ccc(-c2cnn3nnnc3n2)cc1	-11	-2%	-4%
O=C(/C=C/c1ccc(O)c(O)c1)O[C@@H]1C[C@@](O)(C(=O)O)C[C@H](O)[C@@H]1O	.	-4%	-2%
CCN(CC)CCNC(=O)c1c(C)oc2cc(Br)c(OC)cc12	-16	-1%	18%
O=C(/C=C/c1ccco1)Nc1sc2c(c1C(=O)O)CCC2	32	-26%	-15%
C[C@@H](C(=O)Nc1ccc2ccccc2c1)[C@@H]1C[C@@]1(C)[C@@H](NC(=O)Oc1ccc(F)cc1)c1ccccc1	.	3%	12%
COc1cc2c(cc1NC(=O)CSCC(=O)O)oc1ccccc12	-127*	0%	-13%
COc1ccc2c(c1)c1ncn(CCCN3CCOCC3)c(=O)c1n2C	7	-4%	8%
CCN(CC)CCCCC1CCN(CC(=O)N2c3ccccc3C(=O)Nc3cccnc32)CC1	.	5%	-2%
c1ccc(-c2noc(-c3cccc4ccccc34)n2)nc1	34	-3%	-1%
CCOC(=O)N1CCN(c2c(-c3ccc(C(C)C)cc3)c(=O)c2=O)CC1	2	?	-29%
CCOc1ccc(C2NC(=O)c3n[nH]c(C)c32)cc1 (centres undefined)	?	0%	-7%
SMILES	PNC assembly inh	12-hLO inh	15-hLO-2 inh
Cc1cc(C)c(C#N)c(Nc2ccccc2)n1	-29	-3%	.
Cc1ccc(S(=O)(=O)NC(=O)Nc2ncc3c(n2)CC(c2ccco2)CC3=O)cc1 (centres undefined)	-97*	4%	.
C[N+](C)(N)Cc1csc(-c2ccc(Cl)cc2)n1	.	0%[11.4 µM]	-3%[11.4 µM]
Cc1ccccc1CSCC(=O)NC(=O)NCc1ccco1	-95*	-2%	-2%
Cc1ccc(-c2nc(N/N=C/c3ccncc3)c3ccccc3n2)cc1	-83*	-16%	13%
CSC(=NC1CCCCC1)NS(=O)(=O)c1ccccc1	-7	7%	1%
CC(=O)OC1CC2C(C)(C)C(O)CC[C@@]2(C)C2CC[C@@]3(C)C(c4ccoc4)OC(=O)C4O[C@@]43[C@]12C (some centres undefined)	.	3%	-21%
O=C(NC(=S)N1CCOCC1)C12CC3CCC(CC(C3)C1)C2	-4	-5%	.
O=C(NCc1cccc2ccccc12)[C@H]1C[C@@H]1[C@H](NP(=O)(c1ccccc1)c1ccccc1)c1ccccc1	.	-14%	5%
CCOc1ccc(S(=O)(=O)NCc2csc(C)n2)cc1	-91*	-7%	2%
COc1ccc(NC2CS(=O)(=O)CC2NCc2ccccc2)cc1 (centres undefined)	-116*	-3%	.
O=C(c1csnn1)N1CCC2(CCCN(c3ncccn3)C2)CC1	.	3%	1%
CC/C(=N\n1nnnc1Nc1ccccc1)c1ccccc1	-100*	-5%	.
O=C1CC(c2ccccc2)NC(=O)N1 (centres undefined)	-81*	7%	-2%
S=C(NCc1ccco1)Nc1ccc(Cl)c(Cl)c1	4	18µM*	?
Cc1ccc(NC(=O)c2ccccc2NS(=O)(=O)c2ccc(Cl)s2)cc1	-82*	-3%	.
CCN(CC)CCCCNC(=O)c1ccc(Cc2nc3ccccc3[nH]2)cc1	.	5%	.
CNc1ncncc1-c1ccccc1OC	.	-4%	3%
CN(C(=O)COC(=O)c1nc(-c2ccccc2)n(-c2ccccc2)n1)C1CCS(=O)(=O)C1 (centres undefined)	-25	1%	2%
CC[C@H](/C=C/[C@@H](C)[C@H]1CC[C@H]2C3CC=C4C[C@@H](O)CC[C@]4(C)C3CC[C@]12C)C(C)C (some centres undefined)	.	-4%	-3%
Cc1ccccc1NC(=O)CSc1nnc(Cc2ccccc2)o1	-100*	2%	.
Cc1cccc(C(=O)Nc2scc(CC(C)C)c2C(=O)O)c1	-98*	-1%	.
CCCC[C@@H](C=O)NC(=O)[C@H](CC(C)C)NC(=O)[C@H](CC(C)C)NC(C)=O	.	2%[0.00818 µM]	3%[0.0915 µM]
OC(CNc1ccccc1)COc1ccc(OCC(O)CNc2ccccc2)cc1 (centres undefined)	?	-4%	-8%
CCC(/C=C/C(C)C1CCC2C3CC=C4CC(O)CC[C@@]4(C)C3CC[C@@]12C)C(C)C (some centres undefined)	.	1%	1%
SMILES	PNC assembly inh	12-hLO inh	15-hLO-2 inh
CCOc1ccccc1-n1c(SCC(N)=O)nnc1-c1ccccc1	-13	-5%	-3%
CCCCC[C@H](O)/C=C/C=C/C=C/[C@@H](O)C/C=C\CCCC(=O)O	.	1%	.
COc1ccc(-n2c(=O)c(-c3ccc(F)cc3)nc3cncnc32)cc1	.	.	-8%
Nc1ccccc1N=Nc1c(S(=O)(=O)O)cc2cc(S(=O)(=O)O)cc(O)c2c1O	.	0%[11.4 µM]	15%[11.4 µM]
COc1ccc(-n2c(Cc3cccn3C)nnc2SCC(=O)Nc2ccccc2F)cc1	-108*	1%	.
O=[N+]([O-])c1ccc(Cl)c(CN2CCC(O)CC2)c1	-124*	-4%	.
COC(=O)c1cccc(NS(=O)(=O)c2ccc(OC)c(OC)c2)c1C	-84*	1%	-1%
